Measurements reported in PubChem BioAssay (NCATS).
Inconclusive results are not listed. Activity calls are given as the source filed them. Calls follow the shape of the dose curve; as a rule, active = well fitted curve in the direction sought with a large enough effect; inconclusive = small, poorly fitted or top-dose-only effect, or another doubt; inactive = no such curve, though single readings can be large; an effect the other way counts as inactive or inconclusive.

Legend:
[1] = biological target: ATP-dependent 6-phosphofructokinase (Trypanosoma brucei brucei) (UniProt O15648); test: qHTS Assay to Find Inhibitors of T. brucei phosphofructokinase: hit validation (AID 492961);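 also: luminescence reports ADP formed as PFK phosphorylates fructose-6-phosphate with ATP; % is scaled to controls: 0 for no effect and ±100 for the full control effect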
Chain of ATP-dependent 6-phosphofructokinase (Trypanosoma brucei brucei) (O15648 whole entry, looked up): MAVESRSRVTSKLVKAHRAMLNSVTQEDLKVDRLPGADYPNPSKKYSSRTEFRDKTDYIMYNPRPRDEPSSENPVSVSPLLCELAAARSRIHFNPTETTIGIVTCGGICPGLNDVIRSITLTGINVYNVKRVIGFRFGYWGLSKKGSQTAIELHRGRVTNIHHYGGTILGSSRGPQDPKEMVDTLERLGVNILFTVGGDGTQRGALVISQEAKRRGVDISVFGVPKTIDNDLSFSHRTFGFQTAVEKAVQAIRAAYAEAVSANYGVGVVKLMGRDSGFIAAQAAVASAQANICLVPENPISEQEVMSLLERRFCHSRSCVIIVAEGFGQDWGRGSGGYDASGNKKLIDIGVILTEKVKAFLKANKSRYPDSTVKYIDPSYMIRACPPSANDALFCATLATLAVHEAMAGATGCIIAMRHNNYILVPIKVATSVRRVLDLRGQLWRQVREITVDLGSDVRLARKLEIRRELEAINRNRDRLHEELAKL
Procedure, shortened: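 In this biochemical qHTS validation, titrated compounds were tested against 1.25 nM PFK with 0.1 mM ATP and 0.5 mM F6P. Percent activity came from controls lacking or containing enzyme.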

[2] = qHTS profiling for inhibitors of Plasmodium falciparum proliferation (AID 504749);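 also: 0% = DMSO vehicle and full inhibition = artemisinin control; nearly all actives have a fitted effect of over 60% in size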; conditions: P. falciparum in erythrocytes, SYBR Green DNA, 72 h
Procedure, shortened: (§1)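 Infected RBCs, 0.3% parasitemia/2.5% Hct final; cpd 72 h, 37 C, 5% CO2; lysis buffer with saponin/triton/SYBR Green I, o/n RT dark; FI 485/535; norm. to artemisinin (0.29 uM) and DMSO.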

3D7 = test: as above; conditions: P. falciparum in erythrocytes, SYBR Green DNA, 72 h; series mostly up to 28.7 µM
Procedure, shortened: as §1

7G8 = test: as above; conditions: P. falciparum in erythrocytes, SYBR Green DNA, 72 h; series mostly up to 28.7 µM
Procedure, shortened: as §1

AS120 = test: as above; conditions: P. falciparum in erythrocytes, SYBR Green DNA, 72 h; series mostly up to 28.7 µM
Procedure, shortened: as §1

ATS189 = test: as above; conditions: P. falciparum in erythrocytes, SYBR Green DNA, 72 h; series mostly up to 28.7 µM
Procedure, shortened: as §1

CP185 = test: as above; conditions: P. falciparum in erythrocytes, SYBR Green DNA, 72 h; series mostly up to 28.7 µM
Procedure, shortened: as §1

CP191 = test: as above; conditions: P. falciparum in erythrocytes, SYBR Green DNA, 72 h; series mostly up to 28.7 µM
Procedure, shortened: as §1

CP192 = test: as above; conditions: P. falciparum in erythrocytes, SYBR Green DNA, 72 h; series mostly up to 28.7 µM
Procedure, shortened: as §1

CP194 = test: as above; conditions: P. falciparum in erythrocytes, SYBR Green DNA, 72 h; series mostly up to 28.7 µM
Procedure, shortened: as §1

CP201 = test: as above; conditions: P. falciparum in erythrocytes, SYBR Green DNA, 72 h; series mostly up to 28.7 µM
Procedure, shortened: as §1

CP203 = test: as above; conditions: P. falciparum in erythrocytes, SYBR Green DNA, 72 h; series mostly up to 28.7 µM
Procedure, shortened: as §1

CP237 = test: as above; conditions: P. falciparum in erythrocytes, SYBR Green DNA, 72 h; series mostly up to 28.7 µM
Procedure, shortened: as §1

CP238 = test: as above; conditions: P. falciparum in erythrocytes, SYBR Green DNA, 72 h; series mostly up to 28.7 µM
Procedure, shortened: as §1

CP247 = test: as above; conditions: P. falciparum in erythrocytes, SYBR Green DNA, 72 h; series mostly up to 28.7 µM
Procedure, shortened: as §1

CP286 = test: as above; conditions: P. falciparum in erythrocytes, SYBR Green DNA, 72 h; series mostly up to 28.7 µM
Procedure, shortened: as §1

CP291 = test: as above; conditions: P. falciparum in erythrocytes, SYBR Green DNA, 72 h; series mostly up to 28.7 µM
Procedure, shortened: as §1

DIV30 = test: as above; conditions: P. falciparum in erythrocytes, SYBR Green DNA, 72 h; series mostly up to 28.7 µM
Procedure, shortened: as §1

HB3 = test: as above; conditions: P. falciparum in erythrocytes, SYBR Green DNA, 72 h; series mostly up to 28.7 µM
Procedure, shortened: as §1

P94_40 = test: as above; conditions: P. falciparum in erythrocytes, SYBR Green DNA, 72 h; series mostly up to 28.7 µM
Procedure, shortened: as §1

[3] = at 28.7 µM (top of the series), parasite line A
[4] = at 28.7 µM (top of the series), parasite line B

CCCCN1CC(O)C(O)C(O)C1CO (stereo unspecified)
inactive: Potency [1] | activity, negative = inhibition [2, 3] 0.477% | activity, negative = inhibition [2, 4] 1.06% | Potency (3D7) | Potency (7G8) | Potency (AS120) | Potency (ATS189) | Potency (CP185) | Potency (CP191) | Potency (CP192) | Potency (CP194) | Potency (CP201) | Potency (CP203) | Potency (CP237) | Potency (CP238) | Potency (CP247) | Potency (CP286) | Potency (CP291) | Potency (DIV30) | Potency (HB3) | Potency (P94_40)

CC(=O)NC[C@@H]1CN(c2ccc(N3CCOCC3)c(F)c2)C(=O)O1
inactive: Potency [1] | activity, negative = inhibition [2, 3] -12.2% | activity, negative = inhibition [2, 4] -9.57% | Potency (3D7) | Potency (7G8) | Potency (AS120) | Potency (ATS189) | Potency (CP185) | Potency (CP191) | Potency (CP192) | Potency (CP194) | Potency (CP201) | Potency (CP203) | Potency (CP237) | Potency (CP238) | Potency (CP247) | Potency (CP286) | Potency (CP291) | Potency (DIV30) | Potency (HB3) | Potency (P94_40)

CNC(=O)C(N)CSC(C)C1=C(C)c2cc3[n-]c(cc4nc(cc5[n-]c(cc1n2)c(C)c5CCC(=O)O)C(CCC(=O)O)=C4C)c(C)c3C(C)SCC(N)C(=O)NC.[Fe+2] (stereo unspecified)
inactive: Potency [1] | activity, negative = inhibition [2, 3] 8.98% | activity, negative = inhibition [2, 4] -1.36% | Potency (3D7) | Potency (7G8) | Potency (AS120) | Potency (ATS189) | Potency (CP185) | Potency (CP191) | Potency (CP192) | Potency (CP194) | Potency (CP201) | Potency (CP203) | Potency (CP237) | Potency (CP238) | Potency (CP247) | Potency (CP286) | Potency (CP291) | Potency (DIV30) | Potency (HB3) | Potency (P94_40)

CC(=O)N[C@H]1[C@H](O[C@@H]2c3ccc(c(Cl)c3)Oc3cc4cc(c3O[C@@H]3O[C@H](CO)[C@@H](O)[C@H](O)C3C)Oc3ccc(cc3Cl)C[C@H]3NC(=O)[C@@H](N)c5ccc(O)c(c5)Oc5cc(O)cc(c5)[C@H](NC3=O)C(=O)N[C@H]4C(=O)N[C@H]3C(=O)N[C@@H]2C(=O)N[C@@H](C(=O)O)c2cc(O)cc(O[C@H]4O[C@H](CO)[C@@H](O)C(O)[C@@H]4O)c2-c2cc3ccc2O)O[C@H](CO)[C@@H](O)[C@@H]1O (stereo partly specified)
inactive: Potency [1] | activity, negative = inhibition ([2]; at 12.8 µM (top of the series), parasite line A) -7.42% | activity, negative = inhibition ([2]; at 12.8 µM (top of the series), parasite line B) 7.54% | Potency (3D7) | Potency (7G8) | Potency (AS120) | Potency (ATS189) | Potency (CP185) | Potency (CP191) | Potency (CP192) | Potency (CP194) | Potency (CP201) | Potency (CP203) | Potency (CP237) | Potency (CP238) | Potency (CP247) | Potency (CP286) | Potency (CP291) | Potency (DIV30) | Potency (HB3) | Potency (P94_40)

O=C(OC[C@@H]1O[C@@](O)(COC(=O)c2cccnc2)[C@H](OC(=O)c2cccnc2)[C@H]1OC(=O)c1cccnc1)c1cccnc1
inactive: Potency [1] | activity, negative = inhibition [2, 3] 18.2% | activity, negative = inhibition [2, 4] -0.864% | Potency (3D7) | Potency (7G8) | Potency (AS120) | Potency (ATS189) | Potency (CP185) | Potency (CP191) | Potency (CP192) | Potency (CP194) | Potency (CP201) | Potency (CP203) | Potency (CP237) | Potency (CP238) | Potency (CP247) | Potency (CP286) | Potency (CP291) | Potency (DIV30) | Potency (HB3) | Potency (P94_40)

C=CCn1c(=O)n(C2OC(CO)C(O)C2O)c2nc(N)[nH]c(=O)c21 (stereo unspecified)
inactive: Potency [1] | activity, negative = inhibition [2, 3] 5.09% | activity, negative = inhibition [2, 4] -6.68% | Potency (3D7) | Potency (7G8) | Potency (AS120) | Potency (ATS189) | Potency (CP185) | Potency (CP191) | Potency (CP192) | Potency (CP194) | Potency (CP201) | Potency (CP203) | Potency (CP237) | Potency (CP238) | Potency (CP247) | Potency (CP286) | Potency (CP291) | Potency (DIV30) | Potency (HB3) | Potency (P94_40)

C[C@H]1OC(OC2C(O)[C@@H](O)C(OC3C(O)[C@@H](O)C(O)O[C@@H]3CO)O[C@@H]2CO)[C@H](O)C(O)C1N[C@H]1C=C(CO)[C@@H](O)[C@H](O)C1O (stereo partly specified)
inactive: Potency [1] | activity, negative = inhibition [2, 3] -6.96% | activity, negative = inhibition [2, 4] 11.4% | Potency (3D7) | Potency (7G8) | Potency (AS120) | Potency (ATS189) | Potency (CP185) | Potency (CP191) | Potency (CP192) | Potency (CP194) | Potency (CP201) | Potency (CP203) | Potency (CP237) | Potency (CP238) | Potency (CP247) | Potency (CP286) | Potency (CP291) | Potency (DIV30) | Potency (HB3) | Potency (P94_40)

CC1OC(OC2CCC3(C)C(CCC4C3CC(O)C3(C)C(C5=CC(=O)OC5)CCC43O)C2)CC(O)C1OC1CC(O)C(OC2CC(O)C(OC3OC(CO)C(O)C(O)C3O)C(C)O2)C(C)O1 (stereo unspecified)
inactive: Potency [1] | activity, negative = inhibition [2, 3] 13.2% | activity, negative = inhibition [2, 4] -5.12% | Potency (3D7) | Potency (7G8) | Potency (AS120) | Potency (ATS189) | Potency (CP185) | Potency (CP191) | Potency (CP192) | Potency (CP194) | Potency (CP201) | Potency (CP203) | Potency (CP237) | Potency (CP238) | Potency (CP247) | Potency (CP286) | Potency (CP291) | Potency (DIV30) | Potency (HB3) | Potency (P94_40)

CC(=O)NC1[C@H]([C@H](O)[C@H](O)CO)OC(C(=O)O)=C[C@H]1N=C(N)N (stereo partly specified)
inactive: Potency [1] | activity, negative = inhibition [2, 3] 4.99% | activity, negative = inhibition [2, 4] 6.49% | Potency (3D7) | Potency (7G8) | Potency (AS120) | Potency (ATS189) | Potency (CP185) | Potency (CP191) | Potency (CP192) | Potency (CP194) | Potency (CP201) | Potency (CP203) | Potency (CP237) | Potency (CP238) | Potency (CP247) | Potency (CP286) | Potency (CP291) | Potency (DIV30) | Potency (HB3) | Potency (P94_40)

NC[C@@H]1O[C@H](OC2[C@@H](CO)O[C@@H](OC3[C@H](O)[C@H](N)C[C@H](N)[C@H]3OC3O[C@H](CO)[C@@H](O)[C@H](O)[C@@H]3N)[C@H]2O)C(N)[C@H](O)[C@@H]1O (stereo partly specified)
inactive: Potency [1] | activity, negative = inhibition [2, 3] 11.9% | activity, negative = inhibition [2, 4] 20% | Potency (3D7) | Potency (7G8) | Potency (AS120) | Potency (ATS189) | Potency (CP185) | Potency (CP191) | Potency (CP192) | Potency (CP194) | Potency (CP201) | Potency (CP203) | Potency (CP237) | Potency (CP238) | Potency (CP247) | Potency (CP286) | Potency (CP291) | Potency (DIV30) | Potency (HB3) | Potency (P94_40)

CC1OC(OCC2OC(Oc3c(-c4ccc(OCCO)c(OCCO)c4)oc4cc(OCCO)cc(O)c4c3=O)C(O)C(O)C2O)[C@@H](O)C(O)C1O (stereo partly specified)
inactive: Potency [1] | activity, negative = inhibition [2, 3] -11% | activity, negative = inhibition [2, 4] 4.27% | Potency (3D7) | Potency (7G8) | Potency (AS120) | Potency (ATS189) | Potency (CP185) | Potency (CP191) | Potency (CP192) | Potency (CP194) | Potency (CP201) | Potency (CP203) | Potency (CP237) | Potency (CP238) | Potency (CP247) | Potency (CP286) | Potency (CP291) | Potency (DIV30) | Potency (HB3) | Potency (P94_40)
